Cycloheximide cs: counter-screen for Shiga toxin inhibitors: cycloheximide protein synthesis inhibition. cell reporter, cycloheximide protein synthesis inhibition counterscreen. max response, %. actives 12% (n = 300,000); in the data active = max response mostly above about 13%, no sharp cut-off; inactive = mostly below about 14%; also: read at 38.3 µM for the half of the compounds with a filed dose; 0% is about no effect
Pf growth 48h: inhibits P. falciparum growth in the first generation, 48 h; Potency, µM (titrated, usually from 28.7 µM), inactives show at the highest dose activity change, negative = inhibition, hits mostly inhibitors; AID 504832; actives 5.9% (n = 310,000); P. falciparum luciferase growth in erythrocytes, 48 h; also: potency is read from the fitted curve at half-maximal effect; % is scaled to controls: 0 for no effect and ±100 for the full control effect
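Firefly luciferase activity from engineered P. falciparum reports growth; inhibitors lower the luminescent signal. Cultures contained 2% hematocrit erythrocytes at 0.1% final parasitemia.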
Shiga inhibitor: blocks Shiga toxin action in Vero cells; Vero cells, Shiga toxin protein synthesis inhibition reporter; AID 2315; actives 9.2% (n = 290,000); inhibition, % at 38.7 µM; in the data active = inhibition mostly above about 28%, no sharp cut-off; inactive = mostly below about 43%; also: 0% is about no effect
Pf growth 96h: inhibits malaria parasite growth, 96 h; P. falciparum luciferase reporter growth, 96 h; Potency, µM (top dose mostly 28.7 µM), for the others: at the top dose activity change, negative = inhibition, hits mostly inhibitors; actives 6.9% (n = 320,000); AID 504834; also: potency is read from the fitted curve at half-maximal effect; % is scaled to controls: 0 for no effect and ±100 for the full control effect
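Readout is luminescence from an integrated firefly luciferase in P. falciparum. Red cells, 2% hematocrit and 0.05% parasitemia final, were cultured with compound through two parasite generations (96 hours) at 37 C, 5% CO2.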
NS1 inh: blocks influenza NS1 protein function; actives 0.4% (n = 270,000); Potency, µM (titrated, usually from 46.1 µM), for the others: at the top dose activity, positive = more growth; calls by dose curve; also: potency is read from the fitted curve at half-maximal effect; actives are rising curves; nearly all actives have a fitted effect of over 50% in size
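Compounds were scored for reversing the slow growth caused by influenza A NS1 in S. cerevisiae, measured by optical density at 600 nm. Assay medium contained 2% galactose at pH 6.0; NS1-free yeast of the same strain were the positive control.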
Starred values were filed as active, the others as inactive; ? = inconclusive; . = not tested or not shown; + = active, no number; [ ] = dose if it differs, or a comment. Most compounds without a hit are left out; they make up all but 21% or so of the library. Unless noted, calls follow the shape of the dose curve; as a rule, active = well fitted inhibition curve with a large enough effect; inconclusive = small, poorly fitted or top-dose-only effect, or another doubt; inactive = no such curve, though single readings can be large or run the other way.

SMILES	Cycloheximide cs	Pf growth 48h	Shiga inhibitor	Pf growth 96h	NS1 inh
O=C(NCc1ccco1)c1ccc2c(c1)N(Cc1ccc(Cl)cc1)CCS2	8.3*	?	45*	?	2%
O=[N+]([O-])c1nn(-c2ccc(Cl)cc2)n(O)c1=NCc1ccncc1	17	2.9µM*	36	-19%	-10%
Cc1ccc(-n2c(C)nc3cc(Cl)ccc3c2=O)nc1	28*	81%	63*	135%	-2%
O=C(N/N=C/C=C/c1ccccc1[N+](=O)[O-])c1cccnc1	6	4%	14	?	0%
Cc1ccc(N/C=C(\C#N)S(=O)(=O)c2ccccc2)cc1	5	?	11	?	5%
Cc1ccc(N2Cc3ccccc3C2=O)cc1	25*	-14%	24	47%	-41%
CCn1c(SCC(=O)N2CCCC2)nc2c(c1=O)SCC2	6	?	-12	?	10%
COC(=O)C1CN(C(=O)COc2ccccc2)c2ccccc2O1 (stereo not drawn)	1	-3%	-3	?	3%
CCc1nnc2c3cnn(-c4ccccc4)c3ncn12	28*	130%	67*	5%[5.75 µM]	-6%
CCOC(=O)N/N=C(\C)c1ccc(C)c([N+](=O)[O-])c1	16*	43%	56	0%	?
COc1ccc(C(=O)NCCNC(=O)c2cc(OCC(F)(F)F)ccc2OCC(F)(F)F)cc1	-1	4%	-4	-3%	9%
CCCC(c1nnnn1Cc1ccco1)N1CCN(c2ccccc2)CC1 (stereo not drawn)	0	?	18	20%	-7%
COc1cc(NC(=O)C2CCC(CNc3c(N4CCCCC4)c(=O)c3=O)CC2)cc(OC)c1 (stereo not drawn)	1	12µM*	-2	5%	-37%
S=c1nc(-c2ccccc2Cl)n(Cc2cccnc2)c2c1CCCC2	1	1%	-1	?	-9%
CCCOc1cccc(C(=O)Nc2cccc(NC(=O)c3ccco3)c2)c1	14*	?	67	.	-83%
CN(C)c1ccc(/C=C2\C(=O)Nc3ccccc32)c2ccccc12	-3	.	-2	.	.
CCOC(=O)N1CCN(C(=O)Nc2ccc3nc(C)sc3c2)CC1	17*	0%	31	.	-15%
Cc1cc(C)nc(N=Nc2c(O)n(Cc3ccc(Cl)cc3)c3ccccc23)n1	2	?	-7	?	5%
Cc1cc(OC(C)C)nc(NCc2ccccc2)n1	-2	55%	-13	?	-14%
Cc1cccc(OCc2nc3ccccc3c(=O)n2N)c1	47*	48%	72	.	-63%
CSCC[C@H](NC(=O)c1cccnc1)c1nnc2ccccn12	-8	12%	3	42%	7%
O=C(Nc1ccc([N+](=O)[O-])cn1)c1cc(-c2cccc(Cl)c2)nc2ccccc12	-4	2.1µM*	-5	-21%	12%
CCOC(=O)CNc1c(-c2ccc(O)cc2)nc2ccc(Cl)cn12	23*	2%	56	?	-12%
O=S(=O)(Cc1ccccc1Cl)NCc1ccccc1	10	24%	-22	?	.
CCOC(=O)c1nc(NCc2ccccc2)sc1C	63*	8%	89*	-5%	5%
SMILES	Cycloheximide cs	Pf growth 48h	Shiga inhibitor	Pf growth 96h	NS1 inh
O=C1C(=O)N(CCN2CCOCC2)C(c2ccncc2)/C1=C(/O)c1ccc2c(c1)OCO2 (stereo not drawn)	-2	5%	22	8.3µM*	-3%
Nc1nc(SCC(=O)Nc2ccc(Cl)c(S(=O)(=O)N3CCOCC3)c2)n[nH]1	-3	?	-4	?	-1%
Cc1ccccc1-n1ncc(C(C)NC(=O)c2ccccc2)c1C (stereo not drawn)	35*	15%	44	12%	2%
Cc1ccc(S(=O)(=O)Nn2c(C)ccc2C)cc1	8	7%	-12	?	?
COc1ccc(CNC(=O)C(=O)NCC2OCCN2S(=O)(=O)c2ccc(C)cc2)cc1 (stereo not drawn)	-1	5%	11	?	17%
CCn1c(C)nc2cc(C(=O)OC(C(F)(F)C(F)F)C(F)(F)C(F)F)ccc21	45*	9%	70*	167%	-77%
Cc1cccc(NC(=O)C2CCCN(S(=O)(=O)c3c(C)nn(C)c3C)C2)n1 (stereo not drawn)	-2	-11%	-2	12µM*	-2%
CCOc1cc(C(=O)N/N=C/C(Br)=C/c2ccccc2)cc(OCC)c1OCC	2	-19%	-16	?	6%
CCOC(=O)c1c(C)n(C)c2cc(Br)c(OC)cc12	-2	7%	-4	48%	-1%
C=CCN(Cc1nc(-c2cc(OC)ccc2OC)oc1C)C1CCS(=O)(=O)C1 (stereo not drawn)	-4	7%	12	45%	5%
O=C(OCC(=O)N1CCOCC1)c1ccc(F)cc1Cl	35*	47%	51*	82%	9%
Cc1ccc(C)c(N2CCN(S(=O)(=O)c3ccc4c(c3)CCN4C(=O)CCC(=O)O)CC2)c1	-7	.	-3	?	-2%
Cc1cc(C)cc(Oc2ccc(N)cc2)c1	9	27%	12	12µM*	13%
O=C(CSCC(=O)OCC(=O)c1ccc(Br)cc1)Nc1cccc2ccccc12	-4	33%	-6	103%	-11%
CCCCSc1ccc(NC(=O)c2cccnc2)cc1	14*	-14%	35	.	-69%
Cc1nc2sc(C(c3ccc(Cl)cc3)N3CCN(c4ccccc4F)CC3)c(O)n2n1 (stereo not drawn)	2	11%	16	?	16%
CCCc1ccc(C(C)NC(=S)NC2CCCCC2)cc1 (stereo not drawn)	-3	13µM*	-3	33%	-101%
Cc1ccccc1OCC(O)Cn1c(Br)nc2c1c(=O)n(C)c(=O)n2C (stereo not drawn)	-4	14%	2	?	-12%
CC(Oc1ccccc1)C(=O)Nc1nnc(C2CCCCC2)s1 (stereo not drawn)	49*	27%	130*	0.0029µM*	-10%
Cc1cc(NC(=NC2CC2)c2ccccc2)n(-c2ccccc2)n1	-4	?	-7	?	.
Cc1cc(-c2ccn[nH]2)c(C)s1	-2	?	5	?	-9%
CCC12C=CCN3CCC4(c5cc(Br)c(OC)cc5N(C)C4C(O)(C(=O)OC)C1OC(C)=O)C32 (stereo not drawn)	-3	?	6	?	-21%
Oc1ccccc1C1=Nc2ccccc2N=C(c2ccco2)C1	13*	-4%	24	6%	-4%
Fc1ccc(CN2CCN3CCCC3C2C2CCCCC2)cc1F (stereo not drawn)	-5	?	-15	?	3%
COc1ccc(C2NN=C(c3ccc(C)cc3)S2)cc1OC (stereo not drawn)	38*	351%	92*	1.9µM*	.
SMILES	Cycloheximide cs	Pf growth 48h	Shiga inhibitor	Pf growth 96h	NS1 inh
O=C(NCc1ccc2c(c1)OCO2)NC12CC3CC(CC(C3)C1)C2	11	?	-2	-14%	.
COc1ccc(C(=O)CSc2nc3ccc([N+](=O)[O-])cc3[nH]2)cc1	-1	-19%	-13	-16%	10%
NC(=O)C1CCN(C(=O)c2ccc3nc(-c4ccccc4)c(-c4ccccc4)nc3c2)CC1	1	10µM*	-4	?	-15%
COc1ccccc1N1CCN(C2CCCN(C(=O)CCN3CCCCO3)C2)CC1 (stereo not drawn)	11	5%	-6	?	4%
CCCCCCc1nc2ccccc2c(=O)n1N	21	17%	21	?	-17%
COc1cc(/C=C/C(=O)Nc2ccc(N3CCCCC3)c(S(=O)(=O)Nc3ccccc3Cl)c2)cc(OC)c1OC	-1	13µM*	-6	4.1µM*	22%
